Measurements: PubChem BioAssay (NCI)
About 83,000 compounds went through this panel and 20% of them were active in at least one assay; those are over-represented in the sample as a whole.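 For each line, cells grew in 96-well plates with the test compound present at a single concentration for 48 hours.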 Values without a mark were called inactive. Activity calls are given as the source filed them. The calls were made as follows: active = growth percent below 10; inactive = the rest.

How the values were obtained:
Assay in all cases: NCI-60 one-dose screen, 48 h (100 = growth as untreated, 0 = no growth, -100 = all killed)
[1] = test system: SK-MEL-2 melanoma; details: 10 µM unless noted
[2] = test system: SN12C renal; details: 10 µM unless noted
[3] = test system: TK-10 renal; details: 10 µM unless noted
[4] = test system: ACHN renal; details: 10 µM unless noted
[5] = test system: CAKI-1 renal; details: 10 µM unless noted
[6] = test system: A498 renal; details: 10 µM unless noted
[7] = test system: MOLT-4 leukemia; details: 10 µM unless noted
[8] = test system: UO-31 renal; details: 10 µM unless noted
[9] = test system: EKVX NSCLC; details: 10 µM
[10] = test system: CCRF-CEM leukemia; details: 10 µM

`CCCC[N+](C)(N)CCCC` showed a growth [1] of 108%, a growth [2] of 104% and a growth [3] of 109%. The growth [4] was 99.7%, the growth [5] was 94.4% and the growth [6] was 115%. It also gave a growth [7] of 94.6%.

`CCCCCCCCCCCCCCCCCC(=O)Nc1ccc(O)cc1` showed a growth [1] of 83.1%, a growth [8] of 52.5% and a growth [3] of 85.3%. For the same compound, the growth [4] was 104%, the growth [5] was 95.1% and the growth [6] was 109%. The growth [7] was 26.7%.

For `Nc1nc2cc(O)ccc2n2cc3c(F)cccc3c12`, the growth [9] was 24.8%, the growth [2] was 47% and the growth [8] was 2.79% (active). For the same compound, the growth [3] was -12.5% (active), the growth [4] was 18.9% and the growth [5] was -12.1% (active). For the same compound, the growth [6] was 41.5%, the growth [10] was 58.4% and the growth [7] was 3.96% (active).

`COc1ccc2cn3c4ccc(O)cc4[nH]c(=O)c3c2c1` showed a growth [9] of 39%, a growth [2] of 51.7% and a growth [8] of 23.6%. The growth [3] was -2.48% (active), the growth [4] was 28.3% and the growth [5] was 16.9%. The growth [6] was 24.5%, the growth [10] was 29.2% and the growth [7] was 15.2%.

In the case of `NCCCOc1cc2ccccc2cc1C(=O)Nc1ccc(Cl)cc1OC(=O)c1cc2ccccc2cc1OCCCN`, the growth [9] is reported as -53.7% (active), the growth [2] is reported as -41.2% (active) and the growth [4] is reported as -96.7% (active). For the same compound, the growth [5] was -75.7% (active), the growth [6] was -96.1% (active) and the growth [7] was -17% (active).

`COc1cc(/C(=C2/O[C@@H]([C@H]3COC(C)(C)O3)[C@H]3OC(C)(C)O[C@@H]23)c2ccc3c(c2)OCO3)cc(OC)c1OC` gave a growth [9] of 74.3%, a growth [2] of 59.9% and a growth [3] of 70.7%. The growth [4] was 26.4%, the growth [5] was 68.6% and the growth [10] was 93.1%. It also gave a growth [7] of 106%.

Work on `COC(=O)C(Cc1cnc[nH]1)N1CC(=O)N2[C@@H](c3ccccc3)SC[C@H]2C1=O` (stereo partly specified) yielded a growth [9] of 101%, a growth [2] of 107% and a growth [8] of 88.4%. For the same compound, the growth [4] was 106%, the growth [5] was 94.1% and the growth [6] was 95.9%. The growth [10] was 99.6% and the growth [7] was 99.7%.

`O=c1[nH]c2cc(O)ccc2n2cc3c(F)cccc3c12` was tested, and the growth [9] was 25.2%, the growth [2] was 53.6% and the growth [8] was 12%. The growth [3] was 6.81% (active), the growth [4] was 24.5% and the growth [5] was -8.76% (active). The growth [6] was 39.5%, the growth [10] was 49% and the growth [7] was 6.71% (active).

In the case of `COC(=O)c1cc(O)c2cc3c(cc2c1-c1cc(OC)c(OC)c(OC)c1)OCO3`, the growth [9] is reported as 55.8%, the growth [8] is reported as 44.8% and the growth [3] is reported as 43.2%. The growth [4] was 36.8%, the growth [5] was 30.2% and the growth [6] was 45.6%. For the same compound, the growth [10] was 8.87% (active) and the growth [7] was 35.3%.

In the case of `COc1ccc(C(=O)N2N=C(c3ccc(Br)cc3)CC2c2cn(-c3ccccc3)nc2-c2ccccc2)cc1` (stereo unspecified), the growth [9] is reported as 78.5%, the growth [2] is reported as 58.9% and the growth [8] is reported as 84.5%. The growth [4] was 87.8%, the growth [5] was 75% and the growth [6] was 89.1%. It also gave a growth [10] of 67.9% and a growth [7] of 46.1%.

In the case of `O=C(Nc1ccc(-n2cc(-c3ccncc3)c(-c3ccc(Cl)c(O)c3)n2)cc1)c1cc(C(F)(F)F)cc(C(F)(F)F)c1`, the growth [9] is reported as 97.4%, the growth [2] is reported as 74.7% and the growth [8] is reported as 67.5%. It also gave a growth [3] of 65.4%, a growth [4] of 54.3% and a growth [5] of 60.4%. It also gave a growth [6] of 87.7%, a growth [10] of 72.9% and a growth [7] of 55.6%.

In the case of `COc1cc(-c2nn(-c3ccc(NC(=O)c4cc(Cl)cc(Cl)c4)cc3)cc2-c2ccncc2)ccc1Cl`, the growth [9] is reported as 80.1%, the growth [8] is reported as 65.7% and the growth [3] is reported as 69.4%. It also gave a growth [4] of 94.9%, a growth [5] of 38.8% and a growth [7] of 27.6%.

Compound `Clc1ccc(I)c2ccccc12` has a growth [2] of 111%, a growth [8] of 82.6% and a growth [3] of 92.6%. It also gave a growth [4] of 103%, a growth [5] of 95.6% and a growth [6] of 117%. It also gave a growth [7] of 98.9%.

In the case of `COc1cc(-c2nn(-c3ccc(NC(=O)Nc4ccc(Cl)c(Cl)c4)cc3)cc2-c2ccncc2)ccc1Cl`, the growth [9] is reported as 33.6%, the growth [2] is reported as 43.4% and the growth [8] is reported as 33.4%. It also gave a growth [4] of 20.9%, a growth [5] of 30.2% and a growth [6] of 38.7%. For the same compound, the growth [10] was 11.7% and the growth [7] was 9.31% (active).

Work on `Cc1ccccc1-n1c(C)nc2cc(NC(=O)c3ccc(Cl)cc3)ccc2c1=O` yielded a growth [9] of 51.5%, a growth [4] of 48.1% and a growth [5] of 58.8%. It also gave a growth [6] of 60.6%, a growth [10] of 52.7% and a growth [7] of 71.7%.

`O=C(N/N=C\c1ccc(-c2ccc(Br)cc2)o1)c1cc2oc(-c3cccc(C(F)(F)F)c3)cc2[nH]1` gave a growth [9] of 142%, a growth [8] of 122% and a growth [3] of 127%. The growth [4] was 95%, the growth [6] was 87.6% and the growth [10] was 0.0711% (active). The growth [7] was 66.6%.

In the case of `COC(=O)C(C(=O)OC)C(Br)C(Br)C(Br)c1ccccc1` (stereo unspecified), the growth [2] is reported as 97.9%, the growth [8] is reported as 77.7% and the growth [4] is reported as 17.9%. The growth [6] was 116% and the growth [10] was -28.9% (active).

Compound `O=C(c1ccccc1)c1ccccc1-c1ccccc1` has a growth [9] of 58.8%, a growth [2] of 31.3% and a growth [8] of 44.5%. For the same compound, the growth [3] was 8.04% (active), the growth [4] was 33.7% and the growth [5] was 17.4%. It also gave a growth [10] of 11% and a growth [7] of 30.4%.

For `Cc1cc2cn3c4ccc(O)cc4[nH]c(=O)c3c2cc1C`, the growth [9] was 41.3%, the growth [2] was 38.5% and the growth [8] was 3.07% (active). For the same compound, the growth [3] was 0.912% (active), the growth [4] was 11.8% and the growth [5] was -5.2% (active). The growth [6] was 18.6%, the growth [10] was -7.53% (active) and the growth [7] was -18.2% (active).

For `COc1cccc(NC(=O)NCCNc2nccc(-c3c(-c4ccc(F)cc4)nc4sccn34)n2)c1`, the growth [9] was 98.6%, the growth [2] was 72.8% and the growth [8] was 52.4%. It also gave a growth [3] of 76.2%, a growth [4] of 44.9% and a growth [5] of 93.4%. It also gave a growth [10] of 67.5% and a growth [7] of 77.8%.

With `COc1cc(-c2nn(-c3ccc(NC(=O)Nc4ccc(Cl)c(C(F)(F)F)c4)cc3)cc2-c2ccncc2)ccc1Cl` the growth [9] was 3.21% (active), the growth [2] was 26.2% and the growth [8] was 24.5%. The growth [3] was -3.21% (active), the growth [4] was 5.32% (active) and the growth [5] was -5.53% (active). The growth [6] was 6.77% (active) and the growth [7] was 1.77% (active).

In the case of `COC(=O)CC(=O)C(=O)OC`, the growth [2] is reported as 107%, the growth [8] is reported as 91.4% and the growth [4] is reported as 100%. It also gave a growth [5] of 133%, a growth [6] of 113% and a growth [7] of 97.9%.

In the case of `C=CCNCCC#N`, the growth [2] is reported as 109%, the growth [8] is reported as 102% and the growth [3] is reported as 110%. The growth [4] was 105%, the growth [5] was 113% and the growth [6] was 120%. For the same compound, the growth [7] was 107%.

With `Nc1nc(-c2cccc(Br)c2)cc(-c2cc3ccccc3oc2=O)n1` the growth [9] was 93.9%, the growth [2] was 99.9% and the growth [8] was 64.2%. It also gave a growth [4] of 98.2%, a growth [5] of 92% and a growth [6] of 123%. For the same compound, the growth [10] was 77.1% and the growth [7] was 82.4%.

Compound `O=C1OC(c2ccc(-c3ccccc3)cc2)=C/C1=C/c1c2ccccc2cc2ccccc12` has a growth [9] of 65.5%, a growth [2] of 101% and a growth [8] of 92.8%. The growth [3] was 77.9%, the growth [4] was 97.6% and the growth [6] was 83.7%. For the same compound, the growth [10] was 69.9% and the growth [7] was 72.6%.

For `CCCCn1c(Cc2ccc(OC)cc2)nc2cc(OC)c(OC)cc2c1=O`, the growth [9] was 44.8%, the growth [2] was 88.6% and the growth [8] was 74.7%. The growth [3] was 67.2%, the growth [4] was 80.9% and the growth [6] was 62%. For the same compound, the growth [10] was 53.1% and the growth [7] was 49.1%.

In the case of `C/C=C/C/C=C/[C@H](C)C[C@H](O)[C@@H]1C[C@@H]2O[C@H]2/C=C/[C@H](O)[C@@H](O)/C=C/C[C@H](C)CC(=O)O1`, the growth [9] is reported as 121%, the growth [2] is reported as 79.1% and the growth [8] is reported as 56.9%. For the same compound, the growth [3] was 42.8%, the growth [4] was 77.5% and the growth [6] was 115%. For the same compound, the growth [10] was 51.3% and the growth [7] was 81.5%.

In the case of `CCN(CC)CCNc1ncnc2c1cnn2-c1ccc(Cl)cc1`, the growth [9] is reported as 82.8%, the growth [2] is reported as 80.6% and the growth [3] is reported as 118%. The growth [4] was 92.6%, the growth [5] was 61.5% and the growth [6] was 73.1%. For the same compound, the growth [10] was 50.8% and the growth [7] was 92.9%.

Compound `COc1ccc(C(=O)NCCNc2nccc(-c3c(-c4ccc(F)cc4)nc4sccn34)n2)cc1` has a growth [9] of 66.8%, a growth [2] of 70% and a growth [8] of 34.3%. For the same compound, the growth [3] was 29.1%, the growth [4] was 29.2% and the growth [5] was 43.6%. The growth [10] was 48.1%.

Compound `COc1cccc(-c2cc(-c3cc4ccccc4oc3=O)nc(N)n2)c1` has a growth [9] of 99.2%, a growth [2] of 98.6% and a growth [8] of 55.8%. The growth [3] was 74.5%, the growth [4] was 98.3% and the growth [5] was 111%. It also gave a growth [10] of 87.6% and a growth [7] of 91.4%.

`O=c1c2c(c3ccccc3n1-c1ccccc1)NC(=S)NC2c1ccccc1` (stereo unspecified) showed a growth [9] of 97.1%, a growth [2] of 90.4% and a growth [8] of 71.7%. For the same compound, the growth [4] was 96.1%, the growth [5] was 105% and the growth [6] was 102%. For the same compound, the growth [10] was -25% (active) and the growth [7] was 66.2%.

In the case of `O=[N+]([O-])c1ccc(-c2ncc(-c3ccc(O)cc3O)[nH]2)cc1`, the growth [9] is reported as 92.4%, the growth [2] is reported as 101% and the growth [8] is reported as 102%. For the same compound, the growth [3] was 124%, the growth [4] was 106% and the growth [6] was 101%. For the same compound, the growth [10] was -19.1% (active) and the growth [7] was 99.1%.

With `CCCCCCCCc1ccc(CCC(N)(CO)CO)cc1` the growth [9] was 54.8%, the growth [8] was -7.93% (active) and the growth [3] was 16.6%. For the same compound, the growth [4] was -37.2% (active), the growth [5] was 16.1% and the growth [6] was 90.1%. For the same compound, the growth [10] was -5.69% (active) and the growth [7] was -28.3% (active).
